Measurements: the supplement of paper PMC8728848
This excerpt belongs to a sample that is enriched for the strongest signals.

Experiments:
Experiment in all cases: glycan array binding signal (z-score within array); higher = stronger binding
Settings in all cases: glycan notation: IUPAC condensed, linker removed
Fuc(a1-2)Gal(b1-3)GalNAc = target: Fuc(a1-2)Gal(b1-3)GalNAc
How it was run: (§1)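 Glycan array data came from 3228 arrays in the Consortium for Functional Glycomics database, and only arrays with an available protein sequence were kept. Glycan names were put into IUPAC-condensed notation, and columns mapping to the same glycan were averaged. The binding signal is a within-array Z-score, averaged across arrays of one protein sequence run at different concentrations or buffers and across linkers. A negative Z-score can be read as non-binding.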

[1] = target: Fuc(a1-2)[Gal(a1-3)]Gal(b1-4)Glc
How it was run: as §1

[2] = target: Fuc(a1-2)[GalNAc(a1-3)]Gal
How it was run: as §1

[3] = target: Fuc(a1-2)[GalNAc(b1-3)]Gal
How it was run: as §1

Fuc(a1-3)GlcNAc = target: Fuc(a1-3)GlcNAc
How it was run: as §1

Gal(a1-2)Gal = target: Gal(a1-2)Gal
How it was run: as §1

[4] = target: Gal(b1-3)[Fuc(a1-4)]GlcNAc(b1-3)Gal(b1-4)GlcNAc
How it was run: as §1

Gal(b1-4)GlcNAc = target: Gal(b1-4)GlcNAc
How it was run: as §1

[5] = target: Gal(b1-4)GlcNAc(b1-3)Gal(b1-4)Glc
How it was run: as §1

[6] = target: Gal(b1-4)GlcNAc(b1-3)Gal(b1-4)GlcNAc
How it was run: as §1

Gal4S6S(b1-4)GlcNAc = target: Gal4S6S(b1-4)GlcNAc
How it was run: as §1

Gal6S(b1-4)Glc = target: Gal6S(b1-4)Glc
How it was run: as §1

Gal6S(b1-4)GlcNAc = target: Gal6S(b1-4)GlcNAc
How it was run: as §1

GlcNAc(b1-3)Gal(b1-4)Glc = target: GlcNAc(b1-3)Gal(b1-4)Glc
How it was run: as §1

[7] = target: Man(a1-2)Man(a1-3)[Man(a1-2)Man(a1-6)]Man
How it was run: as §1

[8] = target: Man(a1-2)Man(a1-3)[Man(a1-2)Man(a1-6)]Man(a1-6)[Man(a1-2)Man(a1-2)Man(a1-3)]Man(b1-4)GlcNAc(b1-4)GlcNAc
How it was run: as §1

[9] = target: Neu5Ac(a2-3)Gal(b1-3)[Neu5Ac(a2-6)]GalNAc
How it was run: as §1

[10] = target: Neu5Ac(a2-3)Gal(b1-4)GlcNAc(b1-2)Man(a1-3)[Neu5Ac(a2-3)Gal(b1-4)GlcNAc(b1-2)Man(a1-6)]Man(b1-4)GlcNAc(b1-4)GlcNAc
How it was run: as §1

[11] = target: Neu5Ac(a2-3)Gal(b1-4)GlcNAc(b1-3)Gal(b1-4)GlcNAc(b1-3)Gal(b1-4)GlcNAc
How it was run: as §1

[12] = target: Neu5Ac(a2-3)Gal(b1-4)[Fuc(a1-3)]GlcNAc
How it was run: as §1

[13] = target: Neu5Ac(a2-3)Gal(b1-4)[Fuc(a1-3)]GlcNAc(b1-3)Gal(b1-4)GlcNAc
How it was run: as §1

[14] = target: Neu5Ac(a2-3)Gal(b1-4)[Fuc(a1-3)]GlcNAc(b1-3)Gal(b1-4)[Fuc(a1-3)]GlcNAc(b1-3)Gal(b1-4)[Fuc(a1-3)]GlcNAc
How it was run: as §1

[15] = target: Neu5Ac(a2-3)Gal6S(b1-4)GlcNAc
How it was run: as §1

Neu5Ac(a2-3)GalNAc = target: Neu5Ac(a2-3)GalNAc
How it was run: as §1

[16] = target: Neu5Ac(a2-6)Gal(b1-4)GlcNAc(b1-3)Gal(b1-4)[Fuc(a1-3)]GlcNAc(b1-3)Gal(b1-4)[Fuc(a1-3)]GlcNAc
How it was run: as §1

[17] = target: Neu5Ac(a2-6)Gal(b1-4)GlcNAc6S
How it was run: as §1

B1: F4 (Escherichia coli), A0A6L9DDF0 (protein)
chain: MKKTLIALALAASAVSGMAHAWTSGDFNGTVDIGGSIDATNYRQKWEWEVGTGLNGFYNALSELTNNDTKLTITVTGNKPILLGRTKEAFVTPTAGGWGGIPQIAFTDYKGAPVELKNPDGETNKGLAYFVLPMKNADGTEAGSVRVNASYAGAVVEKTSDSSAKLFSAYAGEVIRIFNGGLPVNVTQSELQSGVAAADRTALFGSLGKADLVAQFQAVIPGATVTDGTSSEHCTMRLLASAAYALGIADGQTIEATFNQAVTTSTQWSAPLNVAITYY
B1 was tested, and the “glycan array binding signal (z-score)” value (Fuc(a1-2)Gal(b1-3)GalNAc) was -0.145, the “glycan array binding signal (z-score)” value [1] was -0.191 and the “glycan array binding signal (z-score)” value [2] was -0.144. For the same binder, the “glycan array binding signal (z-score)” value [3] was -0.33, the “glycan array binding signal (z-score)” value (Fuc(a1-3)GlcNAc) was -0.164 and the “glycan array binding signal (z-score)” value (Gal(a1-2)Gal) was -0.128. For the same binder, the “glycan array binding signal (z-score)” value [4] was -0.232, the “glycan array binding signal (z-score)” value (Gal(b1-4)GlcNAc) was -0.137 and the “glycan array binding signal (z-score)” value [5] was -0.276. The “glycan array binding signal (z-score)” value [6] was -0.397, the “glycan array binding signal (z-score)” value (Gal4S6S(b1-4)GlcNAc) was 0.285 and the “glycan array binding signal (z-score)” value (Gal6S(b1-4)Glc) was -0.213. The “glycan array binding signal (z-score)” value (Gal6S(b1-4)GlcNAc) was 1.48, the “glycan array binding signal (z-score)” value (GlcNAc(b1-3)Gal(b1-4)Glc) was 8.86 and the “glycan array binding signal (z-score)” value [7] was 0.052. The “glycan array binding signal (z-score)” value [8] was -0.311, the “glycan array binding signal (z-score)” value [9] was -0.291 and the “glycan array binding signal (z-score)” value [10] was -0.209. The “glycan array binding signal (z-score)” value [11] was -0.282, the “glycan array binding signal (z-score)” value [12] was 2.09 and the “glycan array binding signal (z-score)” value [13] was -0.176. For the same binder, the “glycan array binding signal (z-score)” value [14] was -0.185, the “glycan array binding signal (z-score)” value [15] was -0.21 and the “glycan array binding signal (z-score)” value (Neu5Ac(a2-3)GalNAc) was -0.397. The “glycan array binding signal (z-score)” value [16] was 2.24 and the “glycan array binding signal (z-score)” value [17] was -0.382.
